Reference: PubChem BioAssay (NCATS)
Records with an inconclusive call do not appear. Entries that show only a call come without a potency. The source made the active and inactive calls. Unless noted, calls come from the whole dose curve; as a rule, active = well fitted curve in the direction sought with a large enough effect; inconclusive = small, poorly fitted or top-dose-only effect, or another doubt; inactive = no such curve, though single readings can be large; an effect the other way counts as inactive or inconclusive.

Legend:
[1] = Primary qHTS for inhibitors of La Crosse Virus (LACV) - induced cell death in SH-SY5Y cells (AID 1508616); conditions: SH-SY5Y LACV cytopathicity rescue, ATP luminescence, 6 d; series mostly up to 9.63 µM; note: potency is the fitted concentration of half-maximal effect;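 for activity change: top concentration of the series differs between compounds; higher means more rescue of cells from virus-induced death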
Procedure, shortened: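 SH-SY5Y, 6000 cells/well; cpd via pin tool in DMSO; LACV 0.01 MOI; 6 d 37C 5% CO2; ATPLite, 5 min RT; luminescence normalized to ±virus DMSO controls.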

[2] = Primary qHTS for small molecule stabilizers of the endoplasmic reticulum resident proteome: Secreted ER Calcium Modulated Protein (SERCaMP) assay (AID 1508630); conditions: SH-SY5Y GLuc-SERCaMP (Gaussia luciferase released on ER calcium loss) secretion, thapsigargin, luminescence; series mostly up to 38.4 µM
Procedure, shortened: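 The SH-SY5Y reporter protocol was run at 3 concentrations up to 38.3 uM (primary) or 11 concentrations (follow-up): 16 h compound, 100 nM thapsigargin for 4 h, then extracellular luciferase luminescence.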

Papain (Carica papaya) = Papain (Carica papaya) (UniProt P00784); assay: Primary qHTS assay for inhibitors of the protease papain (AID 1645873); conditions: papain Z-FR-AMC cleavage, AMC fluorescence; series mostly up to 49.8 µM;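 note: papain turnover of Z-FR-AMC read as the AMC fluorescence gain over 10 min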
Chain of Papain (Carica papaya) (P00784 whole entry, looked up): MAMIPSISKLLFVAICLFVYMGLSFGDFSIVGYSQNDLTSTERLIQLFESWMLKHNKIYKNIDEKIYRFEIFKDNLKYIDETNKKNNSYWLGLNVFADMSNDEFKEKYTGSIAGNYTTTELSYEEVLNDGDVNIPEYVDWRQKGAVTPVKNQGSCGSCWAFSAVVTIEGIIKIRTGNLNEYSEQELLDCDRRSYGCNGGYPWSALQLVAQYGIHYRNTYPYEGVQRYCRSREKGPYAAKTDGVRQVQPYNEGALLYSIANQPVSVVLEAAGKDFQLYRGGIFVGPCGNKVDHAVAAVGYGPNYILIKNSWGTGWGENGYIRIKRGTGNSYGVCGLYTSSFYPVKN

[3] = target: N-terminal Xaa-Pro-Lys N-methyltransferase 1 (Homo sapiens) (UniProt Q9BV86); assay: Confirmatory qHTS for Inhibitors of N-terminal methyltransferase 1 (NTMT1): MTaseGlo Assay (AID 1645874); conditions: NTMT1 enzyme, MTase-Glo SAH luminescence; series mostly up to 100 µM; note: potency is the fitted concentration of half-maximal effect; nearly all actives have a fitted effect of over 65% in size
Chain of N-terminal Xaa-Pro-Lys N-methyltransferase 1 (Homo sapiens) (Q9BV86 whole entry, looked up): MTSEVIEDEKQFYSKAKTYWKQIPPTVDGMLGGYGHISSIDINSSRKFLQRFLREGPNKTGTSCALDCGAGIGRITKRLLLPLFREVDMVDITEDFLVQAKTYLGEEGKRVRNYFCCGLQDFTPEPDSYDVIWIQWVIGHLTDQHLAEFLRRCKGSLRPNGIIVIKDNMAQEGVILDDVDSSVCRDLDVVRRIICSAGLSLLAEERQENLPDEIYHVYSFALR
Procedure, shortened: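 SPKRIA peptide at 1 uM was methylated by 125 nM NTMT1 using 100 uM SAM over 30 min at room temperature, following a 15 min compound preincubation. Product SAH was detected luminescently.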

[4] = Cytotoxicity counterscreen for inhibitors of SARS-CoV-2 cell entry (AID 1645845; calls by dose curve; note: nearly all actives have a fitted effect of over 50% in size); conditions: cell viability (SARS-CoV-2 entry assay cells); series mostly up to 57.1 µM
Procedure, shortened: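 After a 15 min room-temperature ATPLite 1step step, luminescence reflected ATP remaining in HEK293-ACE2 cells exposed to compound for 1 h plus 48 h at 37 C, with percent activity set by cell and no-cell controls.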

[5] = Primary qHTS to identify inhibitors of SARS-CoV-2 cell entry (AID 1645846; calls by dose curve; note: nearly all actives have a fitted effect of over 45% in size); conditions: SARS-CoV-2 pseudovirus cell entry assay, luminescence; activity change, negative = inhibition: at 57.1 µM (top of the series) unless noted; series mostly up to 57.1 µM
Procedure, shortened: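 Data are normalized to wells receiving SARS-CoV-2-S pseudoparticles and those given bald particles. Entry signal was luciferase luminescence in stable hACE2 Expi293F cells, 48 hr post-infection, after 1 hr compound pretreatment.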

[6] = Primary qHTS for inhibitors of nuclear receptor binding SET domain protein 2 (NSD2) in an isogenic RCH-ACV NSD2 p.E1099K mutant (9B) (AID 1645876); conditions: RCH-ACV NSD2 E1099K (9B) viability, CellTiter-Glo, 72 h; series mostly up to 44.9 µM; note: nearly all actives have a fitted effect of over 70% in size
[7] = Primary qHTS for inhibitors of nuclear receptor binding SET domain protein 2 (NSD2) in an RCH-ACV wild type WT cells (2C) (AID 1645877); conditions: RCH-ACV (leukaemia line) NSD2 WT (2C) viability, CellTiter-Glo, 72 h; series mostly up to 44.9 µM; note: nearly all actives have a fitted effect of over 70% in size
[8] = target: Rap guanine nucleotide exchange factor 3 (Homo sapiens) (UniProt O95398); assay: Confirmatory qHTS for agonist of cAMP-regulated guanine nucleotide exchange factor 3 (EPAC1) (AID 1645881); conditions: EPAC1 Rap1B BODIPY-GDP exchange fluorescence; series mostly up to 154 µM;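 note: EPAC1 catalysed release of BODIPY-GDP from Rap1B seen as fluorescence loss; nearly all actives have a fitted effect of over 75% in size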
Chain of Rap guanine nucleotide exchange factor 3 (Homo sapiens) (O95398 whole entry, looked up): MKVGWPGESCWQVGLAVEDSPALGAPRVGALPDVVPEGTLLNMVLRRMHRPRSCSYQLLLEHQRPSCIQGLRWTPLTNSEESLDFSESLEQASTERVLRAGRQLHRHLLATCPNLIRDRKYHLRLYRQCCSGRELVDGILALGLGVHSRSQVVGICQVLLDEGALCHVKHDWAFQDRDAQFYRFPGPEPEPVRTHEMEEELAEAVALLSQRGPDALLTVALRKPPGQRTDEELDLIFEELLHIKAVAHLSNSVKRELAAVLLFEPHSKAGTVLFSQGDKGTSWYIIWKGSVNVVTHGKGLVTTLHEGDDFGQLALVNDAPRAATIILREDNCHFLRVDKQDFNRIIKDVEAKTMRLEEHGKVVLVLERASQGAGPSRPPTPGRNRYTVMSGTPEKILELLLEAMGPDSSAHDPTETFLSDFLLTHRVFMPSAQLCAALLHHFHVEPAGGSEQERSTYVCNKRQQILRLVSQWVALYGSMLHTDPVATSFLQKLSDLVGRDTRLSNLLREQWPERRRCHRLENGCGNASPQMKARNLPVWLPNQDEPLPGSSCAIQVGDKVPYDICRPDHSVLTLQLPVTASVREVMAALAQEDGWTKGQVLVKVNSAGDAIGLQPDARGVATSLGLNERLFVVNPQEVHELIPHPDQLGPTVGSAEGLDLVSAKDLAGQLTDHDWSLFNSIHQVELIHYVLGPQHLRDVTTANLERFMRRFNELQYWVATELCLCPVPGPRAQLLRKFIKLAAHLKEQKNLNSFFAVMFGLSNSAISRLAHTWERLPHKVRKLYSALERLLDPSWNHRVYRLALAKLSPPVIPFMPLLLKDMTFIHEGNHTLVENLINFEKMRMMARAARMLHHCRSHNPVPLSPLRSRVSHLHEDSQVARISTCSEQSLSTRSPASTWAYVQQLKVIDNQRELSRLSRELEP

[9] = target: Calcium and integrin-binding protein 1 (Homo sapiens) (UniProt Q99828); assay: Validation qHTS for Identification of Calcium Integrin Binding protein 1 (CIB1) Competitor (AID 1508618); conditions: CIB1-GST / FITC-alphaIIb peptide fluorescence polarization; series mostly up to 114 µM
Chain of Calcium and integrin-binding protein 1 (Homo sapiens) (Q99828 whole entry, looked up): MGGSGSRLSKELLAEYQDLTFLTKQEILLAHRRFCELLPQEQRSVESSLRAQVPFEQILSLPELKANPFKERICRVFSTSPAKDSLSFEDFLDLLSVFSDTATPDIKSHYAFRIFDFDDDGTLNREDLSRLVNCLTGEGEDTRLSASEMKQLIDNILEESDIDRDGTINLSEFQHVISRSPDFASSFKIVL
Procedure, shortened: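 CIB1-GST (1 uM final) in 5 mM HEPES pH 7.4, 125 mM NaCl, 5 mM CaCl2, 0.01% Tween20 was preincubated 15 min at room temperature with compound (up to 114 uM), then FITC-alphaIIb peptide (100 nM) added for 15 min; fluorescence polarization read.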

[10] = Counterscreen qHTS for small molecule stabilizers of the endoplasmic reticulum resident proteome: GLuc-NoTag assay (AID 1508627); conditions: Gaussia luciferase NoTag secretion counterscreen, luminescence, thapsigargin 100 nM for final 4 h; series mostly up to 76.4 µM
Procedure, shortened: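 Secreted GLuc lacking the SERCaMP modification is measured in SH-SY5Y cells exposed to compound for 19 h and then to thapsigargin (100 nM, 4 h) to deplete ER calcium; hits retested at 11 concentrations, up to 76.6 uM.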

Structure (SMILES): Cc1c2ccncc2c(C)c2c1[nH]c1ccccc12
- Potency [1]: 1.58 µM (active)
- outcome [2]: inactive
- Potency (Papain (Carica papaya)): inactive

Structure (SMILES): NCC(CP(=O)(O)O)c1ccc(Cl)cc1 (stereo not drawn)
- Potency [1]: inactive
- outcome [2]: inactive

Structure (SMILES): CC(C)(C)c1cc(C=C(C#N)C#N)cc(C(C)(C)C)c1O
- Potency [1]: inactive
- outcome [2]: inactive
- Potency (Papain (Carica papaya)): inactive
- Potency [3]: 38.8 µM (active)

Structure (SMILES): C/C(O)=C(\C#N)C(=O)Nc1cc(Br)ccc1Br
- Potency [1]: inactive
- outcome [2]: inactive
- outcome [4]: inactive
- activity change, negative = inhibition [5]: -10.6%
- Potency [6]: inactive
- Potency [7]: inactive

Structure (SMILES): O=[N+]([O-])c1cc(O)c(O)c([N+](=O)[O-])c1
- Potency [1]: inactive
- outcome [2]: inactive
- Potency [8]: inactive

Structure (SMILES): NC(=O)CI
- Potency [1]: inactive
- outcome [2]: inactive
- Potency (Papain (Carica papaya)): inactive
- Potency [3]: 12.3 µM (active)

Structure (SMILES): C[Se]C[C@H](N)C(=O)O
- Potency [1]: inactive
- outcome [2]: inactive

Structure (SMILES): CN1CCc2cc(O)cc3c2[C@H]1Cc1ccc(O)c(O)c1-3
- Potency [1]: 3.98 µM (active)
- Potency (Papain (Carica papaya)): inactive

Structure (SMILES): OCc1cnc[nH]1
- Potency [1]: inactive
- outcome [2]: inactive
- Potency (Papain (Carica papaya)): inactive

Structure (SMILES): C[C@H](Cc1ccc2c(c1)OC(C(=O)O)(C(=O)O)O2)NC[C@H](O)c1cccc(Cl)c1
- Potency [1]: inactive
- outcome [2]: inactive
- Potency (Papain (Carica papaya)): inactive

Structure (SMILES): CN1CC[C@@]2(C)c3cc(O)ccc3N(C)C12 (stereo partly drawn)
- Potency [1]: inactive
- outcome [2]: inactive
- Potency (Papain (Carica papaya)): inactive

Structure (SMILES): Cc1cc([C@@H]2CCCN2C)on1
- Potency [1]: inactive
- outcome [2]: inactive
- Potency (Papain (Carica papaya)): inactive

Structure (SMILES): CCCN(CCC)CCc1ccc(O)c(O)c1
- Potency [1]: inactive
- Potency (Papain (Carica papaya)): inactive

Structure (SMILES): O=[N+]([O-])c1ccc2nc(N3CCNCC3)ccc2c1
- Potency [9]: inactive
- outcome [10]: inactive
- Potency (Papain (Carica papaya)): inactive

Structure (SMILES): CCCN(CCC)CCc1c[nH]c2ccc(C(N)=O)cc12
- Potency [1]: inactive
- outcome [2]: inactive

Structure (SMILES): O=S1(=O)N(CCN2CC=C(c3c[nH]c4cc(F)ccc34)CC2)c2cccc3c2N1CCC3
- Potency [1]: inactive
- outcome [2]: inactive
- Potency (Papain (Carica papaya)): inactive
